Reference: the supplement of paper PMC6897291

Tested on: RIVA
Assay: growth inhibition by drug plus 177Lu-lilotomab satetraxetan (1 - RLU/untreated control) (fraction); higher = stronger inhibition
Settings: 177Lu-lilotomab satetraxetan 0.5 ug/ml
Description: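 RIVA (RI-1) ABC-DLBCL cells were pretreated or not for 18 h with 0.5 ug/ml 177Lu-lilotomab satetraxetan (600 MBq/mg), washed and seeded (3000 cells/well) on 384-well plates pre-printed with the Selleck Cambridge Cancer Compound library. Viability was read by RealTime-Glo luminescence on days 3-6 after seeding. Effect = 1 - RLU/mean RLU of the 48 untreated no-drug control wells per plate; Bliss score = (M-E)/(1-Fa).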

| SMILES | growth inhibition by drug plus 177Lu-lilotomab satetraxetan (10 nM, time (day): 3) | growth inhibition by drug plus 177Lu-lilotomab satetraxetan (10 nM, time (day): 4) | growth inhibition by drug plus 177Lu-lilotomab satetraxetan (10 nM, time (day): 5) | growth inhibition by drug plus 177Lu-lilotomab satetraxetan (10 nM, time (day): 6) | growth inhibition by drug plus 177Lu-lilotomab satetraxetan (100 nM, time (day): 3) | growth inhibition by drug plus 177Lu-lilotomab satetraxetan (100 nM, time (day): 4) | growth inhibition by drug plus 177Lu-lilotomab satetraxetan (100 nM, time (day): 5) | growth inhibition by drug plus 177Lu-lilotomab satetraxetan (100 nM, time (day): 6) |
| --- | --- | --- | --- | --- | --- | --- | --- | --- |
| CCC1(c2ccc(N)cc2)CCC(=O)NC1=O (stereo not given) [Aminoglutethimide (Cytadren)] | 0.446 | 0.523 | 0.538 | 0.547 | 0.226 | 0.376 | 0.379 | 0.408 |
| O=P1(N(CCCl)CCCl)NCCCO1 (stereo not given) [Cyclophosphamide monohydrate] | 0.338 | 0.47 | 0.502 | 0.506 | 0.305 | 0.403 | 0.426 | 0.394 |
| CN(C)CCN(C)CCc1ccc(Cl)c(Cl)c1 | 0.215 | 0.408 | 0.459 | 0.48 | 0.0519 | 0.192 | 0.22 | 0.211 |
| CC[C@@H](C(=O)[C@@H](C)[C@@H](O)[C@H](C)[C@@H]1O[C@@H]([C@@H](CC)C(=O)O)CC[C@@H]1C)[C@H]1O[C@]2(C=C[C@@H](O)[C@]3(CC[C@@](C)([C@H]4CC[C@](O)(CC)[C@H](C)O4)O3)O2)[C@H](C)C[C@@H]1C [Salinomycin (Procoxacin)] | 0.491 | 0.572 | 0.591 | 0.6 | 0.481 | 0.518 | 0.517 | 0.502 |
| N[C@@H](Cc1ccc(N(CCCl)CCCl)cc1)C(=O)O [Melphalan] | 0.357 | 0.502 | 0.516 | 0.527 | 0.365 | 0.48 | 0.492 | 0.494 |
